Common to all, as to experiment: DAPPL (digital affinity profiling via proximity ligation, sequencing); 10 mM Tris-HCl pH 7.5, 50 mM NaCl, 1 mM DTT, 4% glycerol, room temperature, 30 min; GST-TFs on glutathione beads, 16-mer random dsDNA library, 0.1% formaldehyde crosslink after washing; high values mean tight binding
In one test the target is T1, FLI1 (Homo sapiens, UniProt Q01543 1-452).
T1 sequence: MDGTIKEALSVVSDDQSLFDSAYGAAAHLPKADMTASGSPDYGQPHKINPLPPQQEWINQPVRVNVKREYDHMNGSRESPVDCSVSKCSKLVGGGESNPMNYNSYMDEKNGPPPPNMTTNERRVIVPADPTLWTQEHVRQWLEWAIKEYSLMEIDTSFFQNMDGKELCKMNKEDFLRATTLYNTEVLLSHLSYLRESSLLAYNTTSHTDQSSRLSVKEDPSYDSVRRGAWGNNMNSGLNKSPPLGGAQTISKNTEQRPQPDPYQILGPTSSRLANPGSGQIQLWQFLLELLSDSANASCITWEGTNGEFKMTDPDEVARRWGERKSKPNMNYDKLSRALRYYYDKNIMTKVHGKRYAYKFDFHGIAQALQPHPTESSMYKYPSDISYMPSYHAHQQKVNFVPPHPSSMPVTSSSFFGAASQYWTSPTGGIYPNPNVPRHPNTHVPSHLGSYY
The note with it: protein: recombinant; tags: N-terminal GST; dsDNA, one strand shown. In outline: (§1)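 Each value of binding signal is a hexamer's read frequency for a factor divided by the same hexamer's frequency in the tag-only sample. Barcoded, bead-captured GST fusions of human transcription factors made in yeast were pooled with that sample and incubated with 200 nmole of a random double-stranded 16-mer DNA library in Tris/NaCl/DTT/glycerol buffer at room temperature for 30 min. Washing, 0.1% formaldehyde crosslinking, proximity ligation, PCR and Illumina NextSeq500 sequencing followed.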

For another test, the target named is T2, ELK1 (Homo sapiens, UniProt P19419 1-428).
T2 sequence: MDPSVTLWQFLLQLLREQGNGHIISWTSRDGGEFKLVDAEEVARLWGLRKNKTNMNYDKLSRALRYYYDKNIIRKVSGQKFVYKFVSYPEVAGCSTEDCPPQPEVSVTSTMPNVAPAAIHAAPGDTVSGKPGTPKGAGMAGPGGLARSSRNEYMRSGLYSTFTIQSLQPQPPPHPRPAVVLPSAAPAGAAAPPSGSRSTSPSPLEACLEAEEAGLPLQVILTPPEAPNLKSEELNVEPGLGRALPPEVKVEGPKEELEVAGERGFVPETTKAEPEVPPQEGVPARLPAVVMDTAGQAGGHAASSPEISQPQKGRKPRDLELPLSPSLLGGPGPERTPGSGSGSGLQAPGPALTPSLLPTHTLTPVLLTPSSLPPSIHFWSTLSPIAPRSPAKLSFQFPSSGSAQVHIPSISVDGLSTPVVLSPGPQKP
The note with it: protein: recombinant; tags: N-terminal GST; dsDNA, one strand shown. In outline: as §1

The target of another test is T3, GABPA (Homo sapiens, UniProt Q06546 1-454).
T3 sequence: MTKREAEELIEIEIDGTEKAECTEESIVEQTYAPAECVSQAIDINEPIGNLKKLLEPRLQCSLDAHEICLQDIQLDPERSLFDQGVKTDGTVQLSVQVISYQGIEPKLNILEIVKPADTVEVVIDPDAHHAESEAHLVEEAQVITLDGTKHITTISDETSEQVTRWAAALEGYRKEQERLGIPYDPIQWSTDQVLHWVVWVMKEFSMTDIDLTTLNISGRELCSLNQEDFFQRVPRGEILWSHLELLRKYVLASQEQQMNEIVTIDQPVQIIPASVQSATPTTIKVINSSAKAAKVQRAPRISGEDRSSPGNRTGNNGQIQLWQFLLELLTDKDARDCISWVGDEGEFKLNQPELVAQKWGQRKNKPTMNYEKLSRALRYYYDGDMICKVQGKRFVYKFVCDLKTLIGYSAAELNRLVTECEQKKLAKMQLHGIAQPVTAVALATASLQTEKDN
The settings on record: protein: recombinant; tags: N-terminal GST; dsDNA, one strand shown. In outline: as §1

A further test deals with ELF1 (Homo sapiens, UniProt P32519 1-619). The settings on record: protein: recombinant; tags: N-terminal GST; dsDNA, one strand shown. The method, boiled down:
as §1

The next test has as its target T4, EHF (Homo sapiens, UniProt Q9NZC4 1-300).
T4 sequence: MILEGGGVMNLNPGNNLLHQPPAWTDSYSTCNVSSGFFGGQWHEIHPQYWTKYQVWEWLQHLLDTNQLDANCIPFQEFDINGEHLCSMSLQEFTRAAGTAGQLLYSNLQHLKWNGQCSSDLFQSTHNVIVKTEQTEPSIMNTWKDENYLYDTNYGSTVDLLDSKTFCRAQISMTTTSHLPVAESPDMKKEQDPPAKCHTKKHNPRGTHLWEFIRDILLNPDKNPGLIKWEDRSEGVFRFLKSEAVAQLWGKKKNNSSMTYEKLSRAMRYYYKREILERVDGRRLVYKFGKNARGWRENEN
The settings on record: protein: recombinant; tags: N-terminal GST; dsDNA, one strand shown. The method, boiled down: as §1

For the next test, the target named is SPIB (Homo sapiens, UniProt Q01892 1-262). The note with it: protein: recombinant; tags: N-terminal GST; dsDNA, one strand shown. In outline: as §1
The target of the next test is T5, ELK3 (Homo sapiens, UniProt P41970 1-407).
T5 sequence: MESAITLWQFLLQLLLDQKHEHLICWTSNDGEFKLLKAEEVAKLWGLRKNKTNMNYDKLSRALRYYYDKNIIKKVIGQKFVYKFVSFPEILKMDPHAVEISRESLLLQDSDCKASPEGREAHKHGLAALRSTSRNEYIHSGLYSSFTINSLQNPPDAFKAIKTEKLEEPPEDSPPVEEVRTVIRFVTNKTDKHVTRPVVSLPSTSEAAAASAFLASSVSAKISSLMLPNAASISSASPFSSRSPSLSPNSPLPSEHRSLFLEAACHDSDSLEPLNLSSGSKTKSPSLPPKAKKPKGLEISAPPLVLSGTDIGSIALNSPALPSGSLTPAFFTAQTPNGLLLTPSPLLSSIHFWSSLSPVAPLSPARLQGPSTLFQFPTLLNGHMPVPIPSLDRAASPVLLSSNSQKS
The settings on record: protein: recombinant; tags: N-terminal GST; dsDNA, one strand shown. The method, boiled down: as §1

The next test has as its target T6, FEV (Homo sapiens, UniProt Q99581 1-238).
T6 sequence: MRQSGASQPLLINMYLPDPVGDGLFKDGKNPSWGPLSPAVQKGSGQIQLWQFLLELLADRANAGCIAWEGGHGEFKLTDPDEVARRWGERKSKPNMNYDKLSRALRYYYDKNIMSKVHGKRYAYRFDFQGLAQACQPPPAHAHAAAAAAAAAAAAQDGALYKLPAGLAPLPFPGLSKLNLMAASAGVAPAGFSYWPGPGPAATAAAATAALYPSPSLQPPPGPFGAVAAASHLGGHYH
The settings on record: protein: recombinant; tags: N-terminal GST; dsDNA, one strand shown. In outline: as §1

Another test deals with HSF1 (Homo sapiens, UniProt Q00613 1-529). The settings on record: protein: recombinant; tags: N-terminal GST; chain copies: 3; dsDNA, one strand shown. The method, boiled down:
as §1

Chain of HSF1 (Q00613 whole entry): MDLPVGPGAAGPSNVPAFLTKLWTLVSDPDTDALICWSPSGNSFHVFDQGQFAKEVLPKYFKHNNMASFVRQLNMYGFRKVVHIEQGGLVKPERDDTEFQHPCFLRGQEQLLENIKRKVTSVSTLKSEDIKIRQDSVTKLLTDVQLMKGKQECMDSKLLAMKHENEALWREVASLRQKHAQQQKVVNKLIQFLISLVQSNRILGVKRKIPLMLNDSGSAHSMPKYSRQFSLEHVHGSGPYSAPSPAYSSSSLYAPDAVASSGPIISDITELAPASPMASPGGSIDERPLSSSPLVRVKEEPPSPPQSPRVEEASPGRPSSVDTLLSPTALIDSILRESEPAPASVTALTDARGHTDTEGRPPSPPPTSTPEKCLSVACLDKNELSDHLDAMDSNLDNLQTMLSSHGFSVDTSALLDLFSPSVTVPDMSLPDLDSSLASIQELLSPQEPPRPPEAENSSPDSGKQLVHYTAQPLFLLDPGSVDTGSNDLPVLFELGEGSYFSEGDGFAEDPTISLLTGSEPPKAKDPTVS
Chain of ELF1 (P32519 whole entry): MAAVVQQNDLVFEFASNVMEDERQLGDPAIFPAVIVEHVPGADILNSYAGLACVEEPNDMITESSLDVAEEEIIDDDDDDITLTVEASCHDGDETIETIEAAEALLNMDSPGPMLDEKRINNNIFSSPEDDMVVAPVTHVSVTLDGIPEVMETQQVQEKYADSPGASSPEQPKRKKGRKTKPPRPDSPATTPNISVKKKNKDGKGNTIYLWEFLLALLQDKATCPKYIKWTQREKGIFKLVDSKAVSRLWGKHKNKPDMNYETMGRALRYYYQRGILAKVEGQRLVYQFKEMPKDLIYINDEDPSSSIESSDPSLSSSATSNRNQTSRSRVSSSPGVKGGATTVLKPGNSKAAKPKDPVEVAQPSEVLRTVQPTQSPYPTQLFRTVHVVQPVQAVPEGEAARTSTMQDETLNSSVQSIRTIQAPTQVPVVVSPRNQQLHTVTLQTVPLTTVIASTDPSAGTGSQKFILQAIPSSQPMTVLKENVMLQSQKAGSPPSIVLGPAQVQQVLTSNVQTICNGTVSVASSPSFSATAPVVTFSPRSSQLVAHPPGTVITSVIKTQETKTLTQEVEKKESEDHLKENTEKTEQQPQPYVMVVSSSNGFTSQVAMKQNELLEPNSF
Chain of SPIB (Q01892 whole entry): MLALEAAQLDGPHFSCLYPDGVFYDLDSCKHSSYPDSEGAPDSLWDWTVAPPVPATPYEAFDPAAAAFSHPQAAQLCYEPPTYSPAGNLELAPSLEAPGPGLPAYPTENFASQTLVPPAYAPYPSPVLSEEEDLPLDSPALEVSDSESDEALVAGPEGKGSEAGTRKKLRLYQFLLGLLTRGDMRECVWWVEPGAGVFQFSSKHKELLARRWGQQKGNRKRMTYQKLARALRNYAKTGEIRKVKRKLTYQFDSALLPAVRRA

Consider GATTAA, for which the binding signal was 1.01 fold enrichment (6-mer frequency, TF over GST control) in the test with FLI1; 1.04 fold enrichment (6-mer frequency, TF over GST control) with ELK1; 1.04 fold enrichment (6-mer frequency, TF over GST control) in the test with GABPA; 1.02 fold enrichment (6-mer frequency, TF over GST control) in the test with ELF1; 1.01 fold enrichment (6-mer frequency, TF over GST control) with EHF; 1.02 fold enrichment (6-mer frequency, TF over GST control) with SPIB. For the same sequence, the binding signal was 1.13 fold enrichment (6-mer frequency, TF over GST control) with ELK3; 1.02 fold enrichment (6-mer frequency, TF over GST control) with FEV; 2.83 fold enrichment (6-mer frequency, TF over GST control) with HSF1.

The record behind these values is article PMC7862700, “An all-to-all approach to the identification of sequence-specific readers for epigenetic DNA modifications on cytosine”.
